# Source: PubChem
# NS1 inh = qHTS Assay for Inhibitors of Influenza NS1 Protein Function | Potency, µM (doses to about 46.1 µM), for the others: at the highest dose activity, positive = more growth | 270,000 tested, 0.4% active | AID 2326, 2010; note: actives are rising curves; nearly all actives have a fitted effect of over 50% in size
#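 Read-out: OD600 growth recovery of NS1-expressing budding yeast. Cells grown overnight at 30C in -URA glucose medium, washed, resuspended and diluted 1:100 in 2% galactose assay medium, pH 6.0. Same strain lacking NS1 served as positive control.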
# SARS PLpro yeast = qHTS of Yeast-based Assay for SARS-CoV PLP; S. cerevisiae expressing SARS-CoV PLpro, growth rescue; Potency, µM (doses to about 32.9 µM), inactives show at the highest dose activity, positive = growth rescue, most hits filed as activators; 330,000 tested, 0.19% active; AID 485353, 2010; note: 0% is about no effect; nearly all actives have a fitted effect of over 55% in size
# RE007 growth inh = qHTS Assay for Inhibitors of the HIV-1 protein Vpr; S. pombe RE007 Vpr strain, BacTiter-Glo ATP luminescence, 24 h; Potency, µM (top dose mostly 92.2 µM), for the others: top-dose activity change, negative = less growth, usual class: inhibitors; 360,000 tested, 0.21% active; AID 651644, 2012; active = well fitted falling curve with a large enough effect; inconclusive = small, poorly fitted or top-dose-only effect; inactive = no such curve, though single readings can be large or run the other way; note: % is set by controls: 0 for no effect and ±100 for the full control effect; nearly all actives have a fitted effect of over 50% in size
#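 Fission yeast strain RE007, carrying one chromosomally integrated HIV-1 vpr copy, was seeded at OD 0.01 in PMG+AL medium with 23 nL pinned compound. After 24 h at 30 °C and 99% humidity, viability was read by BacTiter-Glo luminescence.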
# Pf growth 96h = Primary qHTS for delayed death inhibitors of the malarial parasite plastid, 96 hour incubation; P. falciparum luciferase reporter growth, 96 h; Potency, µM (highest dose often 28.7 µM), inactives show top-dose activity change, negative = inhibition, hits mostly inhibitors; 320,000 tested, 6.9% active; AID 504834, 2011; active = well fitted inhibition curve with a large enough effect; inconclusive = small, poorly fitted or top-dose-only effect, or another doubt; inactive = no such curve, though single readings can be large or run the other way; note: % is set by controls: 0 for no effect and ±100 for the full control effect
#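 Compounds incubated with erythrocytes infected by luciferase-expressing P. falciparum (2% hematocrit, 0.05% parasitemia final) for 96 hours, 37 C in 5% CO2. Growth inhibition scored as decreased luciferase luminescence.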
# Pf growth 48h = Primary qHTS for delayed death inhibitors of the malarial parasite plastid, 48 hour incubation; P. falciparum luciferase growth in erythrocytes, 48 h; Potency, µM (doses to about 28.7 µM), without a hit: at the highest dose activity change, negative = inhibition, usual class: inhibitors; 310,000 tested, 5.9% active; active = well fitted inhibition curve with a large enough effect; inconclusive = small, poorly fitted or top-dose-only effect, or another doubt; inactive = no such curve, though single readings can be large or run the other way; note: % is set by controls: 0 for no effect and ±100 for the full control effect
#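 Parasite viability was followed by luminescence of a genomically integrated firefly luciferase. Cultures held 0.1% parasitemia at 2% hematocrit (final), incubated under 5% CO2 at 37 C.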
# Numbers without * were called inactive; ? = inconclusive; . = not tested or not shown; [ ] = dose if it differs, or a comment. Shown are actives, neighbours in structure and some others; about 9.5% of the full set was active somewhere. Unless noted, calls come from the whole dose curve. Potency is the fitted concentration of half-maximal effect.
SMILES,NS1 inh,SARS PLpro yeast,RE007 growth inh,Pf growth 96h,Pf growth 48h
Cn1cc(C(F)(F)F)nc1-c1ccc(OCC(O)CNCCOc2ccc(O)c(C(N)=O)c2)cc1 (configuration not stated),-3%,2%,-5%[18.4 µM],?,9.3µM*
CC(=O)c1ccccc1OCC(=O)Nc1cccc(S(=O)(=O)N2CCCC2)c1,.,4%,12%,?,?
Cn1ncc2c(NNC(=O)c3ccc(Cl)c(Cl)c3)ncnc21,-8%,22%,1%,?,-29%
Cc1ccc(Cn2cc(CCC(=O)O)c3ccccc32)cc1,-63%,0%,22%,4.7µM*,.
COc1ccccc1NC(=O)c1cc([N+](=O)[O-])ccc1N1CCOCC1,-5%,-6%,0%,?,-10%
Cc1ccc(-c2cccc(C3CC=CC4C3C(=O)N(Cc3ccccc3)C4c3ccc4ccccc4c3)c2)cc1 (configuration not stated),9%,-1%,2%,?,?
CCN1CCN(C(=O)N(CC(=O)Nc2ccc(C(N)=O)cc2)S(=O)(=O)c2ccc(C)cc2)CC1,.,.,17%,50%,0%
O=C(Cc1ccccc1)NNC(=O)c1ccccc1C(=O)O,3%,5%,-4%,92%,52%
Cc1cc(C)c(C)c(S(=O)(=O)N2CCN(C(=O)c3ccccc3OCc3c(C)noc3C)CC2)c1C,.,-2%,2%,13µM*,10µM*
Cc1ccc(C(=O)Oc2cc(N)n(S(=O)(=O)c3ccc(C)cc3)n2)cc1,.,-4%,8%,41%,-3%
N#Cc1ncc(-c2ccc3c(c2)OCCOCCOCCOCCOCCO3)nc1C#N,-71%,18%,9%,12µM*,?
C[C@H](NC(=O)c1nc[nH]c1C(=O)NCCCCCNC(=O)OC(C)(C)C)c1ccccc1,.,-2%,-3%,5.2µM*,10µM*
COc1ccc2nc(NC(=O)C3CCCN(S(=O)(=O)c4cccs4)C3)sc2c1 (configuration not stated),1%,-6%,16%,?,9.3µM*
COc1cccc(C2c3[nH]c4ccccc4c3C[C@H]3C(=O)N(CCCOC(C)C)CC(=O)N23)c1 (some centres not stated),1%,0%,4%,?,-20%
Cc1ccc(CNCCc2ccccc2F)cc1,-13%,12%,-5%,58%,10%
COc1ccc(N(CC(=O)Nc2ccc(Cc3ccncc3)cc2)S(=O)(=O)c2ccccc2)cc1,12%,1%,-9%,3%,13µM*
Cc1nn2c(N3CCN(C)CC3)c3c(nc2c1-c1ccccc1)CCCC3,1%,-1%,10%,9.3µM*,66%
c1ccc(OCCCCN2CCCCC2)cc1,8%,-7%,11%,27%,-1%
CSc1ccc(S(=O)(=O)N2CCC(C(=O)Nc3ccc(C(N)=O)cc3)CC2)cc1,-3%,-14%,2%,4.7µM*,25%
CCC(C)NC(=O)c1cn(-c2cccc(OC)c2)c(=O)c2ccccc12 (configuration not stated),-4%,2%,14%,12%,-21%
COc1ccc2c(c1OC)C(=O)N1c3ccccc3C(=O)N(c3ccccc3F)C21 (configuration not stated),-2%,-10%,-1%,12µM*,10µM*
Cc1c(NC(=O)C2CCN(S(=O)(=O)c3ccc(Cl)cc3)CC2)c(=O)n(-c2ccccc2)n1C,-4%,0%,-10%,-2%,2%
CCCCCCC1/C(=N\NC(=O)c2ccccc2)CCC1C(=O)OC (configuration not stated),-6%,0%,-1%,-16%,.
O=C(NCC(=O)N1CCC(Cc2ccccc2)CC1)c1ccc(Cl)cc1,-62%,-5%,25%,13µM*,0%
Cn1nc(C(=O)Nc2cccc(S(=O)(=O)N3CCOCC3)c2)c2ccccc2c1=O,.,-2%,-1%,-5%,?
SMILES,NS1 inh,SARS PLpro yeast,RE007 growth inh,Pf growth 96h,Pf growth 48h
CCc1nonc1NC(=O)c1oc2ccc(C)cc2c1C,0%,-1%,1%,?,67%
COc1ccc(OC)c(-c2csc(N(CC3CCCO3)C(=O)C3CCCCC3)n2)c1 (configuration not stated),0%,0%,-15%,-25%,2.9µM*
Cc1sc2c(c1C)C(c1ccc(C(C)(C)C)cc1)=NCC(=O)N2CC(=O)Nc1nccs1,-32%,-27%,9%,10µM*,?
CCO[C@H]1OC(C(N)=O)=C[C@@H](c2csc3ccccc23)[C@@H]1CCCO,0%,0%,-1%,16%,1%
CCCn1c(C)cc(C(=O)CSc2nc3nc(C)cc(C)n3n2)c1C,7%,6%,6%,9.3µM*,?
CCN(CC)CCOC(=O)C(O)(c1ccccc1)c1ccccc1,-12%,3%,5%[18.4 µM],-1%,7%
COc1ccc(NC(=O)c2cc3c([nH]c4ccccc43)c(C)n2)cc1,-7%,2%,3%,9.3µM*,?
CCC(C)(C)c1ccc(Oc2cccc(C(=O)O)c2)cc1,-36%,-9%,5%,83%,54%
CCOc1ccccc1CNC(=O)C1CCCN(c2nnc(C)c3c(C)n(-c4ccccc4)nc23)C1 (configuration not stated),-7%,19%,-14%,38%,13µM*
NC(=S)NNc1cccc2cccnc12,0%,0%,-3%,?,7.4µM*
Cc1cc(C)c2cc(C(=O)Nc3ccccc3)[nH]c2c1,-3%,-1%,6%,8.3µM*,?
CCCCN(CCCC)CCCNC(=O)Cn1cc2c(n1)-c1c(oc(C(=O)N3CCCC3)c1C)CC2,-15%,3%,-1%,?,12µM*
COc1cccc(-c2cc(C(=O)Nc3nc4ccccc4s3)c3ccccc3n2)c1,26%,-1%,-17%,?,?
Cc1ccc(F)cc1CNC(=O)C1CCC(=O)N(CCCN2CCCC2=O)C1 (configuration not stated),2%,-5%,6%,9%,-1%
N=C(SC1CC(=O)N(c2ccc(F)cc2)C1=O)N1N=C(c2ccccc2)CC1c1ccccc1 (configuration not stated),.,-2%,24%,33%,2.1µM*
CC1CCC[C@H](O)CCCCCc2cc(O)cc(O)c2C(=O)O1 (some centres not stated),-5%,0%,-2%[18.4 µM],?,?
Cc1ccc(S(=O)(=O)N2CCCC(C(=O)NCc3ccco3)C2)cc1Cl (configuration not stated),9%,4%,14%,13µM*,?
